Test results as given in PubChem BioAssay (Tox21).
Records with an inconclusive call do not appear. Where a call stands in place of a potency, no number is given. Active and inactive are the calls of the source. Calls follow the shape of the dose curve; as a rule, active = well fitted curve in the direction sought with a large enough effect in the repeat runs; inconclusive = weak or mixed curves; inactive = no such curve, though single readings can be large; an effect the other way counts as inactive or inconclusive.

Test system: not listed separately
Assay: qHTS assay to identify small molecule antagonists of the constitutive androstane receptor (CAR) signaling pathway - cell viability counter screen (AID 1224837); also: nearly all actives have a fitted effect of over 45% in size; also: potency is read from the fitted curve at half-maximal effect
Conditions: HepG2-CYP2B6-hCAR viability, CellTiter-Fluor, 23 h, co-treated with 50 nM CITCO; series mostly up to 92.4 µM
Summary of the method: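 HepG2-CYP2B6-hCAR cells, 2500/well, 4 hr pre-incubation; compound titration, 15 conc.; CITCO 50 nM final; 23 hr, 37 C/5% CO2; CellTiter-Fluor, fluorescence intensity.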

Row | Compound | Potency
1 | CO/N=C1\CN(c2nc3c(cc2F)c(=O)c(C(=O)O)cn3C2CC2)CC1CN (stereo not drawn) | inactive
2 | O=C(O)c1ccc(CO)o1 | inactive
3 | CCCOc1ccc(S(=O)(=O)N2CCN(CC)CC2)cc1-c1nc2c(CC)n(Cc3ccccn3)nc2c(=O)[nH]1 | inactive
4 | O=C(CCC1CCN(Cc2ccccc2)CC1)c1ccc2c(c1)NCCCC2 | inactive
5 | CCOC(=O)OCC | inactive
6 | CC(C)(C)CC(C)(C)c1ccc(OCCO)cc1 | 43 µM (active)
7 | CSc1ccc(Oc2ccc(S(N)(=O)=O)cc2CN(C)C)cc1C | inactive
8 | CCCCOC(=O)CCS | inactive
9 | COc1ccc([C@@H]2Sc3ccccc3NC(=O)[C@@H]2O)cc1 | inactive
10 | CCCCCCOC(=O)C(C)C | inactive

Biological target: Nuclear receptor subfamily 1 group I member 3 (Homo sapiens) (UniProt Q14994)
Assay: qHTS assay to identify small molecule antagonists of the constitutive androstane receptor (CAR) signaling pathway (AID 1224838); also: nearly all actives have a fitted effect of over 40% in size
Conditions: HepG2-CYP2B6-hCAR luciferase, CITCO-stimulated, 24 h; series mostly up to 92.4 µM
Summary of the method: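 HepG2-CYP2B6-hCAR cells; 4 h pre-incubation; cpd (15 conc) + CITCO 50 nM final; 24 h, 37 C/5% CO2; ONE-Glo, luminescence.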

Nuclear receptor subfamily 1 group I member 3 (Homo sapiens), sequence (Q14994 whole entry, looked up): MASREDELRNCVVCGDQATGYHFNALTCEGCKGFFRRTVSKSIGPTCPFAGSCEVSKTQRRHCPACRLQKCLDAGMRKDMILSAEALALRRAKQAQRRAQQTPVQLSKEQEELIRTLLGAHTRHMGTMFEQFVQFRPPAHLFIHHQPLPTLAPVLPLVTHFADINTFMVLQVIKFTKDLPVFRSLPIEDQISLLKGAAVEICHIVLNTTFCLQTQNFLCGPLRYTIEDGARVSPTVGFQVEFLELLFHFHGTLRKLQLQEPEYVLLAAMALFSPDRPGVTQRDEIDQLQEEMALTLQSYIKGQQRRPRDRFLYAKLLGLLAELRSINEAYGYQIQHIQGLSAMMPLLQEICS

Row | Compound | Potency
11 | CCCOC(=O)c1ccc(N)cc1 | inactive
12 | CCC(C(=O)OCCN(CC)CC)c1ccccc1 (stereo not drawn) | inactive
13 | NC(=O)N(O)[C@@H]1COc2cc(OCc3ccccc3)ccc21 | inactive
14 | CCOC(=O)C(C)Oc1ccc(Oc2nc3ccc(Cl)cc3o2)cc1 (stereo not drawn) | inactive

Biological target: Nuclear receptor subfamily 1 group I member 3 (Homo sapiens) (UniProt Q14994)
Assay: qHTS assay to identify small molecule agonists of the constitutive androstane receptor (CAR) signaling pathway (AID 1224839); also: nearly all actives have a fitted effect of over 15% in size; also: potency is read from the fitted curve at half-maximal effect
Conditions: HepG2 hCAR CYP2B6-luciferase, agonist mode, 24 h; series mostly up to 92.4 µM
Summary of the method: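 HepG2 cells stably expressing hCAR and a CYP2B6-2.2kb luciferase reporter were treated with compounds at 15 concentrations plus 0.75 uM PK11195 (final) for 24 h at 37 C; luminescence was read after ONE-Glo addition.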

Row | Compound | Potency
15 | CCCCCCCC/C=C\CCCCCCCC(=O)OC(CO)CO | inactive
16 | OC(CCCN1CCCCC1)(c1ccccc1)c1ccccc1 | inactive
17 | CC(=O)[C@H]1CC[C@H]2[C@@H]3C=CC4=CC(=O)CC[C@@]4(C)[C@@H]3CC[C@]12C | inactive
18 | CCN(Cc1cccc(S(=O)(=O)O)c1)c1ccc(C(=C2C=CC(=[N+](CC)Cc3cccc(S(=O)(=O)[O-])c3)C=C2)c2ccccc2)cc1 | inactive
19 | C[N+]1(C)CCC(=C(c2ccccc2)c2ccccc2)CC1 | inactive
20 | CCOC(=O)N1CCC(n2c(=O)[nH]c3cc(Cl)ccc32)CC1 | inactive
21 | CN(C)C(=O)Nc1ccc(Oc2ccc(Cl)cc2)cc1 | 30.6 µM (active)
22 | O=C(CCCCCCCCC#CI)Oc1ccccc1 | inactive
23 | CCn1nc(C)c2c1C(=O)NCC(c1ccc(O)cc1)=N2 | inactive
24 | CC1(C)O[C@@H]2C[C@H]3[C@@H]4CCC5=CC(=O)C=C[C@]5(C)[C@H]4[C@@H](O)C[C@]3(C)[C@]2(C(=O)CO)O1 | inactive
25 | O=c1[nH]c2ccc(S(=O)CCN3CCC(Cc4ccc(F)cc4)CC3)cc2o1 (stereo not drawn) | inactive
26 | CCCCC(CC)COC(=O)COc1ccc(Cl)cc1C (stereo not drawn) | inactive
27 | CNC(=S)NC | inactive
28 | C/C(=N/NC(=O)c1ccncc1)C(=O)O | inactive
29 | CO/N=C1\CN(c2nc3c(cc2F)c(=O)c(C(=O)O)cn3C2CC2)CC1CN (stereo not drawn) | inactive
30 | O=C(O)c1ccc(CO)o1 | inactive
31 | CCCOc1ccc(S(=O)(=O)N2CCN(CC)CC2)cc1-c1nc2c(CC)n(Cc3ccccn3)nc2c(=O)[nH]1 | inactive
32 | CCCCOC(=O)CCS | inactive
33 | COc1ccc([C@@H]2Sc3ccccc3NC(=O)[C@@H]2O)cc1 | inactive
